# Measurements: PMC7862700, “An all-to-all approach to the identification of sequence-specific readers for epigenetic DNA modifications on cytosine”
# How the values were obtained:
# Test in all cases: DAPPL (digital affinity profiling via proximity ligation, sequencing); 10 mM Tris-HCl pH 7.5, 50 mM NaCl, 1 mM DTT, 4% glycerol, room temperature, 30 min; GST-TFs on glutathione beads, 16-mer random dsDNA library, 0.1% formaldehyde crosslink after washing; high values mean tight binding
# FEV = biological target: T1, FEV (Homo sapiens, UniProt Q99581 1-238); details: protein: recombinant; tags: N-terminal GST; dsDNA, one strand shown
# T1 sequence: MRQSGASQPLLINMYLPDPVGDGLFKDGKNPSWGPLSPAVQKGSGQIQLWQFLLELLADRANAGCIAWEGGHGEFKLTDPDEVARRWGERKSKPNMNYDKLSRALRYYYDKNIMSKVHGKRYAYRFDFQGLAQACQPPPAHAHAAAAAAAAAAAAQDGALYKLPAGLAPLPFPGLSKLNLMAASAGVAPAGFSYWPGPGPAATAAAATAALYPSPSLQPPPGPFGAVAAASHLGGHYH
# Procedure, shortened: (§1)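 The binding signal reported is, for every hexamer, its read frequency for a factor over its read frequency for the tag-only sample. Reads came from pools of yeast-expressed, GST-fused human transcription factors on glutathione beads, barcoded with DNA and mixed with that sample, which were incubated with 200 nmole of a random double-stranded 16-mer DNA library in Tris/NaCl/DTT/glycerol buffer at room temperature for 30 min. After washing, the pools were crosslinked with 0.1% formaldehyde, proximity-ligated with BsaI/T4 ligase for 1 h at 37 °C, PCR-amplified and sequenced on an Illumina NextSeq500.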
# ETV5 = ETV5 (Homo sapiens, UniProt P41161 1-510); details: protein: recombinant; tags: N-terminal GST; dsDNA, one strand shown
# Sequence of ETV5 (P41161 whole entry): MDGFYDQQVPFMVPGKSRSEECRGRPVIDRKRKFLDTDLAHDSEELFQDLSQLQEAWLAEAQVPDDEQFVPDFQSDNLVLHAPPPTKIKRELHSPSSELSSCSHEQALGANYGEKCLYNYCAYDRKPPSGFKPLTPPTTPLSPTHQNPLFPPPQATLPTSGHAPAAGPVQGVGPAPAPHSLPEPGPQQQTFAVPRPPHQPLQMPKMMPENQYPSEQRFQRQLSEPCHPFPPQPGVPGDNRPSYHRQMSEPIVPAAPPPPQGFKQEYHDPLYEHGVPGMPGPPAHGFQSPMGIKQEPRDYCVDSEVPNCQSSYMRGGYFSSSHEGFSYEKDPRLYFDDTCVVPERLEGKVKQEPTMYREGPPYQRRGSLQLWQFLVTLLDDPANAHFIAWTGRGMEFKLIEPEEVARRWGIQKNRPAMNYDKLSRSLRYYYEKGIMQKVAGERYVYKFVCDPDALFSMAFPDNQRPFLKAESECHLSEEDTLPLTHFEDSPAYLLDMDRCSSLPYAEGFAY
# Procedure, shortened: as §1
# HSF1 = HSF1 (Homo sapiens, UniProt Q00613 1-529); details: protein: recombinant; tags: N-terminal GST; chain copies: 3; dsDNA, one strand shown
# Sequence of HSF1 (Q00613 whole entry): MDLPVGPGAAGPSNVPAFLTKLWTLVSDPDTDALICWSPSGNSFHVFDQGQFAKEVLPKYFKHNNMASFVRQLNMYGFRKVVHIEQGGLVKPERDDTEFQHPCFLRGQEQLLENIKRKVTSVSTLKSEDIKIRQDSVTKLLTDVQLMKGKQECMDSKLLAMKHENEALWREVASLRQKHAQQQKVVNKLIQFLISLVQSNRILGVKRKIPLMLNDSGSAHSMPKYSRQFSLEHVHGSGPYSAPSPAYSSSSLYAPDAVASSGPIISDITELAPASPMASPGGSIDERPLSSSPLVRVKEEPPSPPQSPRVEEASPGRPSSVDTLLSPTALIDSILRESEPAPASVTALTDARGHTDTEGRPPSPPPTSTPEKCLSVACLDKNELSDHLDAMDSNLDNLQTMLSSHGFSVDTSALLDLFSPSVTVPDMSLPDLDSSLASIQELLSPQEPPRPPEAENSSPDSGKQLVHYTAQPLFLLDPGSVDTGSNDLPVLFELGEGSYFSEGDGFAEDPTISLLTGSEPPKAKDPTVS
# Procedure, shortened: as §1
# SPIC = biological target: T2, SPIC (Homo sapiens, UniProt Q8N5J4 1-248); details: protein: recombinant; tags: N-terminal GST; dsDNA, one strand shown
# T2 sequence: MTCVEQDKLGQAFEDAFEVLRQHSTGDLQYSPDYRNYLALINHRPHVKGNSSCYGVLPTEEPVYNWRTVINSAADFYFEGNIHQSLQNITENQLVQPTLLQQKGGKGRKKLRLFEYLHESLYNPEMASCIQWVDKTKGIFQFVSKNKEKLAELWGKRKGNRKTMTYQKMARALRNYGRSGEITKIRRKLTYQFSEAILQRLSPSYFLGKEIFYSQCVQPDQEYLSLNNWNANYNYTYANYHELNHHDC
# Procedure, shortened: as §1
# ELF4 = ELF4 (Homo sapiens, UniProt Q99607 1-663); details: protein: recombinant; tags: N-terminal GST; dsDNA, one strand shown
# Sequence of ELF4 (Q99607 whole entry): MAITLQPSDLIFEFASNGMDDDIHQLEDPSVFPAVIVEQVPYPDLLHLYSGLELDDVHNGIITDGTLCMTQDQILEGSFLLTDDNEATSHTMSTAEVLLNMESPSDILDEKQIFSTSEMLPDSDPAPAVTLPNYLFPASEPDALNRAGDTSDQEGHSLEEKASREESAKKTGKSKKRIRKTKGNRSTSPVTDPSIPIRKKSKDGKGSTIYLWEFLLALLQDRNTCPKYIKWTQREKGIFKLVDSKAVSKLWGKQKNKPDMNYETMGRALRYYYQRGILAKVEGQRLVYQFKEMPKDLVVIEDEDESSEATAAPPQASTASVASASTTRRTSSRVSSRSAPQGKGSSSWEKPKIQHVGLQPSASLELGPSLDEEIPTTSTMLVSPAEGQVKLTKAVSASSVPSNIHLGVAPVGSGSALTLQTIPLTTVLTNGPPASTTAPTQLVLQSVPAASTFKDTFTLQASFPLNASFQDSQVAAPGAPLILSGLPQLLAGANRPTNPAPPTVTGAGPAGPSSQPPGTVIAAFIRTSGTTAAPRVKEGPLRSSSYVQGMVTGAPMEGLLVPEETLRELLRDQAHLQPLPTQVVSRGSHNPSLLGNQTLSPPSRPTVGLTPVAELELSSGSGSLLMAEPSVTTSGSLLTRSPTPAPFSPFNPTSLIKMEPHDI
# Procedure, shortened: as §1
# ELK4 = biological target: T3, ELK4 (Homo sapiens, UniProt P28324-2 1-405); details: protein: recombinant; tags: N-terminal GST; dsDNA, one strand shown
# T3 sequence: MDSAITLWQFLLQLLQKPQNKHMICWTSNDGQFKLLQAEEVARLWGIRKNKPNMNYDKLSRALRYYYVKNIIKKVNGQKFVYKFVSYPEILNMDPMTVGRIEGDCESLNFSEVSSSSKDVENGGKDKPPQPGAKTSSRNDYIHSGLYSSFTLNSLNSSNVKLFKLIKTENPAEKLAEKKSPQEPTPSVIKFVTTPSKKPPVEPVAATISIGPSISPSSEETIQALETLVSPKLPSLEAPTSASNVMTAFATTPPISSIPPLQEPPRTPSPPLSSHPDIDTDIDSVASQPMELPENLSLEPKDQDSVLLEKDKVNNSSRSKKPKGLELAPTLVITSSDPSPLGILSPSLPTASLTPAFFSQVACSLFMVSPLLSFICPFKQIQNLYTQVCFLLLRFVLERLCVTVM
# Procedure, shortened: as §1
# ETV2 = biological target: T4, ETV2 (Homo sapiens, UniProt O00321 1-342); details: protein: recombinant; tags: N-terminal GST; dsDNA, one strand shown
# T4 sequence: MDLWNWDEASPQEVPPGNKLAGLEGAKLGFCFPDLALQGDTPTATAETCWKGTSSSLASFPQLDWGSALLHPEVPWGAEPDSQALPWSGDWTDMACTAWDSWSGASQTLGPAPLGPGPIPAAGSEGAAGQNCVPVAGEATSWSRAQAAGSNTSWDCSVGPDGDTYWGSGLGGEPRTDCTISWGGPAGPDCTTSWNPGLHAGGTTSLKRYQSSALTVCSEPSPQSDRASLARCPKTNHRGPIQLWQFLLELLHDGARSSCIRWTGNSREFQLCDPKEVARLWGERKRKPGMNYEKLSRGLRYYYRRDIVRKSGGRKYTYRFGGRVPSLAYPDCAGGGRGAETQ
# Procedure, shortened: as §1
# CRX = CRX (Homo sapiens, UniProt O43186 1-299); details: protein: recombinant; tags: N-terminal GST; dsDNA, one strand shown
# Sequence of CRX (O43186 whole entry): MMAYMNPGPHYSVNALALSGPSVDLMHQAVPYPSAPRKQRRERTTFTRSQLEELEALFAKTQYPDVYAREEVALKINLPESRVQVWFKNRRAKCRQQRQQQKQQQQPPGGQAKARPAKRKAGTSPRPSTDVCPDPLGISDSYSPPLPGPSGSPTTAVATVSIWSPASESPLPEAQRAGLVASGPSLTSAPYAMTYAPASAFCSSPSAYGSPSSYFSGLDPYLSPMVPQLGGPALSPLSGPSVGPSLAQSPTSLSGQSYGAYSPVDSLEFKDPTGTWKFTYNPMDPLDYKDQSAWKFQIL
# Procedure, shortened: as §1
# ETV1 = ETV1 (Homo sapiens, UniProt P50549 1-477); details: protein: recombinant; tags: N-terminal GST; dsDNA, one strand shown
# Sequence of ETV1 (P50549 whole entry): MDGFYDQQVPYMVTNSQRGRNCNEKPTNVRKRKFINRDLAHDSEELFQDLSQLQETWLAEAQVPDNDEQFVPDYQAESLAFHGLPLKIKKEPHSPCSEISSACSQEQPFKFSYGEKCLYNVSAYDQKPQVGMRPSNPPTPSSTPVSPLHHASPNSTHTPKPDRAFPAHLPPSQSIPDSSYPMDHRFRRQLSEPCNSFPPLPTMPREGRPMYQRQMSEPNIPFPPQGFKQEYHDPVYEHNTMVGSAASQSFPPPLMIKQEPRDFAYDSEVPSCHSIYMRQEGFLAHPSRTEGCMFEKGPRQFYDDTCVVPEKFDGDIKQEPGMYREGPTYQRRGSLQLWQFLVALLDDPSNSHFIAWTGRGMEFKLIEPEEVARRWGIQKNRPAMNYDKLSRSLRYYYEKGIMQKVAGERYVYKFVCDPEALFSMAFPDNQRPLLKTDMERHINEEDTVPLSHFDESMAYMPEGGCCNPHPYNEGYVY
# Procedure, shortened: as §1
# ERF = biological target: T5, ERF (Homo sapiens, UniProt P50548 1-548); details: protein: recombinant; tags: N-terminal GST; dsDNA, one strand shown
# T5 sequence: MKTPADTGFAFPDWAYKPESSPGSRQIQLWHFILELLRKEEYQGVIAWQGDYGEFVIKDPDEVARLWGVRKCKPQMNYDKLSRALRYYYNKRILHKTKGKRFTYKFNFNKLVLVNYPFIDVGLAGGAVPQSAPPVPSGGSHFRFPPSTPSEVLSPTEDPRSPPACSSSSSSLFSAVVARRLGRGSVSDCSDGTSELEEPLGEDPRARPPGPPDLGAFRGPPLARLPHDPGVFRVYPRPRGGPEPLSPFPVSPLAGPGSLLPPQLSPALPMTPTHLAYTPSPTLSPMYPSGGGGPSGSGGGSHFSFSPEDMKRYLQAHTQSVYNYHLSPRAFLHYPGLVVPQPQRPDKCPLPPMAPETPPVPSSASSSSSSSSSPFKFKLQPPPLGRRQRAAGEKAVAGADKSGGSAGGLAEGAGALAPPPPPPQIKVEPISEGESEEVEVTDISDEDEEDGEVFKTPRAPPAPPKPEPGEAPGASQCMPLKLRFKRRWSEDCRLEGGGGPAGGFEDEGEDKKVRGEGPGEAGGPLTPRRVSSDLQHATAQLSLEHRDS
# Procedure, shortened: as §1
# ETV3L = biological target: T6, ETV3L (Homo sapiens, UniProt Q6ZN32 1-361); details: protein: recombinant; tags: N-terminal GST; dsDNA, one strand shown
# T6 sequence: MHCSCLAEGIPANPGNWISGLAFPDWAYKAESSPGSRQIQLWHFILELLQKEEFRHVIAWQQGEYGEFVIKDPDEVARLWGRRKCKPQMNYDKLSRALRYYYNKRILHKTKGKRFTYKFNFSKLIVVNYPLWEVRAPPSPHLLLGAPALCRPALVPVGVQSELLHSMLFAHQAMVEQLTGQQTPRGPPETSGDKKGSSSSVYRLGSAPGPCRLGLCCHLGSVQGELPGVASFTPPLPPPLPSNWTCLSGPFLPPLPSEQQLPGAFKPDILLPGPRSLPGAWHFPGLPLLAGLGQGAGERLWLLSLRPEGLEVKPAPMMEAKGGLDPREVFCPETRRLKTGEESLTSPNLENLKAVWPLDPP
# Procedure, shortened: as §1
# ETS2 = biological target: T7, ETS2 (Homo sapiens, UniProt P15036 1-469); details: protein: recombinant; tags: N-terminal GST; dsDNA, one strand shown
# T7 sequence: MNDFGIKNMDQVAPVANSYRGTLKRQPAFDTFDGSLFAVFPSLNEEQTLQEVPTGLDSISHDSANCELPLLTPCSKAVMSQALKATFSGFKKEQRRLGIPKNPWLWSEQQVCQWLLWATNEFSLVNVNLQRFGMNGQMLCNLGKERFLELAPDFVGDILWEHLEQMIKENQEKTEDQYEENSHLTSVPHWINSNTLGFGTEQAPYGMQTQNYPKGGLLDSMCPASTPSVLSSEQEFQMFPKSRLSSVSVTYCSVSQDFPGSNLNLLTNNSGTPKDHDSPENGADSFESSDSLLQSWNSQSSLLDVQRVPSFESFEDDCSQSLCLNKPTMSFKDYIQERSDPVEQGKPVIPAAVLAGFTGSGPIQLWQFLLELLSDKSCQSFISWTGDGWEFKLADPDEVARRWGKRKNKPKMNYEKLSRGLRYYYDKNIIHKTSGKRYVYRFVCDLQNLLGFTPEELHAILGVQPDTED
# Procedure, shortened: as §1
# SPDEF = biological target: T8, SPDEF (Homo sapiens, UniProt O95238 1-335); details: protein: recombinant; tags: N-terminal GST; dsDNA, one strand shown
# T8 sequence: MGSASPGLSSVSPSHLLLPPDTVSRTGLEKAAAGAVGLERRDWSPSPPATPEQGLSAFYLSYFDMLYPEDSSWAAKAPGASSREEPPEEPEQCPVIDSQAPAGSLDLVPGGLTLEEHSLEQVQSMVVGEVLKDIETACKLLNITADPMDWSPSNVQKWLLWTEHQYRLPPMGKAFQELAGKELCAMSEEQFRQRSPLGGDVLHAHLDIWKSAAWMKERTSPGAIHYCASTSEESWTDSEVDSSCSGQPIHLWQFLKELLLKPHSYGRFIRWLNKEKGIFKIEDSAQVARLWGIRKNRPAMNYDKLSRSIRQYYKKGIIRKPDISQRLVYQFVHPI
# Procedure, shortened: as §1
# ETV7 = biological target: T9, ETV7 (Homo sapiens, UniProt Q9Y603 1-341); details: protein: recombinant; tags: N-terminal GST; dsDNA, one strand shown
# T9 sequence: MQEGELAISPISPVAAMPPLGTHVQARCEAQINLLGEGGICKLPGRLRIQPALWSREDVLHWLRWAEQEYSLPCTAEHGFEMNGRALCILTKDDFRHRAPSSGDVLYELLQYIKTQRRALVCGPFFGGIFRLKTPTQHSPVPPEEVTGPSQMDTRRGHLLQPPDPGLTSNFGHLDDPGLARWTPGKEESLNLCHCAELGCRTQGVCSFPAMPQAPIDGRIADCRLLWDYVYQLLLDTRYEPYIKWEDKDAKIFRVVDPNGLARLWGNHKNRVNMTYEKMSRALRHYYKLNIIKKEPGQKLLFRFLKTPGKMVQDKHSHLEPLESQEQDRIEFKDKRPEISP
# Procedure, shortened: as §1
# ELF5 = biological target: T10, ELF5 (Homo sapiens, UniProt Q9UKW6-2 1-255); details: protein: recombinant; tags: N-terminal GST; dsDNA, one strand shown
# T10 sequence: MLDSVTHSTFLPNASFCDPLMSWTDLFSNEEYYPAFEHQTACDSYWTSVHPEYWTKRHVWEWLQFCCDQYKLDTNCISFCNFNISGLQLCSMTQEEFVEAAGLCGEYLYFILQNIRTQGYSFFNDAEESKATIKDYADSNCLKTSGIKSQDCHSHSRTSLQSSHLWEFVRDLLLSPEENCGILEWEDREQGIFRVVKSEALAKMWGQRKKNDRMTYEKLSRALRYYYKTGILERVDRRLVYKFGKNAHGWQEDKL
# Procedure, shortened: as §1
# ETV3 = biological target: T11, ETV3 (Homo sapiens, UniProt P41162-2 1-143); details: protein: recombinant; tags: N-terminal GST; dsDNA, one strand shown
# T11 sequence: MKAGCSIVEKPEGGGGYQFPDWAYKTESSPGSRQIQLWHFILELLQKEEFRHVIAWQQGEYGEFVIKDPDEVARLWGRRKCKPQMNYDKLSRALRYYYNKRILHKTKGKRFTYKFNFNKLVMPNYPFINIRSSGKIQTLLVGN
# Procedure, shortened: as §1
# ETV6 = ETV6 (Homo sapiens, UniProt P41212 1-452); details: protein: recombinant; tags: N-terminal GST; dsDNA, one strand shown
# Sequence of ETV6 (P41212 whole entry): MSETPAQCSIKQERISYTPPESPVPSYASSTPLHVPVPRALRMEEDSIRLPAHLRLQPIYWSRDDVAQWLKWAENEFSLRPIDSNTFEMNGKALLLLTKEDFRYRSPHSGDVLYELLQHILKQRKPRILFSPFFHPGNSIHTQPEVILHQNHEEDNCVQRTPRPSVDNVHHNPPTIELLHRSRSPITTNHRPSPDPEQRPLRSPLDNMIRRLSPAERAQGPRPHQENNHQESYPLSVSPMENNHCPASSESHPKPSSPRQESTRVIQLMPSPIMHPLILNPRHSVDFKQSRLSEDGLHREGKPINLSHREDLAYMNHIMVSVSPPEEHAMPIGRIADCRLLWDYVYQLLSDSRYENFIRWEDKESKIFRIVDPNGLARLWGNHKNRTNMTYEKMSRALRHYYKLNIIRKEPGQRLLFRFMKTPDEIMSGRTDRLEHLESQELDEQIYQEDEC
# Procedure, shortened: as §1
sequence,measurement,setting,value
GCCTAT,binding signal,FEV,"1.16 fold enrichment (6-mer frequency, TF over GST control)"
same,binding signal,ETV5,"1.3 fold enrichment (6-mer frequency, TF over GST control)"
same,binding signal,HSF1,"1.07 fold enrichment (6-mer frequency, TF over GST control)"
same,binding signal,SPIC,"1.12 fold enrichment (6-mer frequency, TF over GST control)"
same,binding signal,ELF4,"1.18 fold enrichment (6-mer frequency, TF over GST control)"
same,binding signal,ELK4,"1.31 fold enrichment (6-mer frequency, TF over GST control)"
same,binding signal,ETV2,"1.2 fold enrichment (6-mer frequency, TF over GST control)"
same,binding signal,CRX,"1.3 fold enrichment (6-mer frequency, TF over GST control)"
same,binding signal,ETV1,"1.09 fold enrichment (6-mer frequency, TF over GST control)"
same,binding signal,ERF,"1.23 fold enrichment (6-mer frequency, TF over GST control)"
same,binding signal,ETV3L,"1.28 fold enrichment (6-mer frequency, TF over GST control)"
same,binding signal,ETS2,"1.09 fold enrichment (6-mer frequency, TF over GST control)"
same,binding signal,SPDEF,"1.27 fold enrichment (6-mer frequency, TF over GST control)"
same,binding signal,ETV7,"1.24 fold enrichment (6-mer frequency, TF over GST control)"
same,binding signal,ELF5,"1.15 fold enrichment (6-mer frequency, TF over GST control)"
same,binding signal,ETV3,"1.21 fold enrichment (6-mer frequency, TF over GST control)"
same,binding signal,ETV6,"1.19 fold enrichment (6-mer frequency, TF over GST control)"
